Screens: PubChem BioAssay, National Center for Advancing Translational Sciences (NCATS)
ClpP mod: qHTS Assay for Activators of ClpP. ATP-dependent Clp protease proteolytic subunit (Bacillus subtilis (strain 168)), P80244. purified B. subtilis ClpP, FRET peptide cleavage, 20 min. Potency, µM (highest dose often 57.5 µM). actives 1.9% (n = 340,000). AID 651965, 2013; active = well fitted falling curve with a large enough effect; inconclusive = small, poorly fitted or top-dose-only effect; inactive = no such curve, though single readings can be large or run the other way; note: the source files actives as falling curves though it sought activators and does not explain the sign; nearly all actives have a fitted effect of over 65% in size
Target sequence (P80244 whole entry, looked up): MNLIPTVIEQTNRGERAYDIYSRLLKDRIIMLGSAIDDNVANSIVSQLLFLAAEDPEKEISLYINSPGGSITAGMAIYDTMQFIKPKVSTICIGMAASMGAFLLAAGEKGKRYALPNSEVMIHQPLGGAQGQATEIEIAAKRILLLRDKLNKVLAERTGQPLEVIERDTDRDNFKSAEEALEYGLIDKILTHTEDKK
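Purified B. subtilis ClpP, 10 microg/mL final in Tris/HCl pH8 with KCl, BSA, glycerol and Tween-20, cleaved an Abz/nitrotyrosine-quenched decapeptide. Fluorescence (ex 320, em 430) was read at 0 and 20 min at room temperature. Delta was normalized to 5.8 microM ADEP and DMSO/no-enzyme controls.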
TCR act: activates T cell receptor signaling; primary human leukocytes, anti-CD3, IL-2 HTRF, 48 h; Potency, µM (highest dose often 9.22 µM), usual class: activators; 330,000 tested, under 10 active; AID 504894
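Primary human leukocytes were stimulated with a-CD3 beads plus compounds for 48 hr without co-stimulation; secreted IL-2 was quantified by HTRF using a-IL-2-K (europium cryptate) and a-IL-2-d2, excited at 320nm with acceptor emission read at 665nm.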
Mito fusion yeast: mitochondrial division inhibition or fusion activation | S. cerevisiae fusion-defective mutant growth rescue, CellTiterGlo 48 h | Potency, µM (top dose mostly 46.1 µM), usual class: activators | actives 0.23% (n = 320,000) | AID 485298; note: nearly all actives have a fitted effect of over 45% in size
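Compounds are tested for their ability to restore growth of mitochondrial fusion-defective yeast strains at non-permissive 37C in YPEG medium over 48 hours. Viability is quantified by luciferase luminescence.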
GRP78 ERSR act: ER stress response induction in glioma. U87-MG GRP78 promoter luciferase reporter, 16 h. Potency, µM, most hits filed as activators. actives 0.02% (n = 420,000). AID 602332; note: series mostly up to about 76 µM; nearly all actives have a fitted effect of over 35% in size
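Stably transfected U87-MG human glioma cells carrying a GRP78-based luminescent sensor were seeded at 1000 cells/well, pin-dosed with compounds and incubated 16 h. Luciferase reagent was then added, and end-point luminescence was read after 10 min at room temperature.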
MBNL1 CUG block: MBNL1-poly(CUG) RNA binding inhibition. Q9NR56. TR-FRET MBNL1-His/biotin-(CUG)12 binding, 665/545 ratio. Potency, µM (series often up to 57.5 µM), actives largely listed as inhibitors. actives 0.036% (n = 280,000); active = well fitted inhibition curve with a large enough effect in the signal ratio, with a control signal flat, not every such curve was filed as active; inconclusive = small, poorly fitted or top-dose-only effect, or effect the other way, or a change in a side signal; inactive = no such curve, though single readings can be large or run the other way; the % refers to the signal ratio
Target sequence (Q9NR56 whole entry, looked up): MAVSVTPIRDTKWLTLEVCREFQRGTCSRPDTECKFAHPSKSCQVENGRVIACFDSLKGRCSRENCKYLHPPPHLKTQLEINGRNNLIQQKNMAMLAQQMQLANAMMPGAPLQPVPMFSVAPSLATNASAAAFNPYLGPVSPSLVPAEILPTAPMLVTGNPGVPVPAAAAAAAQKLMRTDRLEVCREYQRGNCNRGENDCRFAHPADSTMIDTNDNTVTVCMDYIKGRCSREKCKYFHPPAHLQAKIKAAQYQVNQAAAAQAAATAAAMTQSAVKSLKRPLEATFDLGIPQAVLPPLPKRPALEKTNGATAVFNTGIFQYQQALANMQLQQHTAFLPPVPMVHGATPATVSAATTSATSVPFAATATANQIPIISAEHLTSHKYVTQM
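TR-FRET readout: Ex 340 nm, 665/545 nm emission ratio, normalized to buffer-only (basal) and MBNL1-(CUG)12 controls. Complex of MBNL1-His with Biotin-(CUG)12, compounds 92 nM–58 uM, incubated 60 min at room temperature.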
AT treatment: candidate therapy for ataxia-telangiectasia; F2112 A-T fibroblasts, KAP-1 phosphorylation AlphaLISA; neocarzinostatin DNA damage 30 min before lysis; Potency, µM (titrated, usually from 57.5 µM), actives largely listed as activators; actives 0.19% (n = 320,000); AID 485349; note: nearly all actives have a fitted effect of over 45% in size
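hTERT-immortalized A-T patient fibroblasts (F2112), 500 cells/well in OPTI-MEM, 1% FBS, got compounds for 60 min, then NCS for 30 min at 37C. Lysates were then assayed for phospho-KAP-1 by AlphaLISA (anti-pKAP1 donor, anti-KAP1 acceptor beads), 6 hr at 25C.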
Numbers stand for hits. Only some compounds are listed: those with a hit (about 1.8% of all), similar ones and a draw of the others. Unless noted, calls come from the whole dose curve; as a rule, active = well fitted curve in the direction sought with a large enough effect; inconclusive = small, poorly fitted or top-dose-only effect, or another doubt; inactive = no such curve, though single readings can be large; an effect the other way counts as inactive or inconclusive.

How did Cn1c(SCC(=O)NCc2ccco2)nnc1-c1ccc(NC(=O)c2ccccc2)cc1 do in these assays?
ClpP mod: inactive; GRP78 ERSR act: inactive

Results for Cc1cc(C)n(-c2nc(SCC(=O)O)c3c4c(sc3n2)CCCC4)n1 ?
Mito fusion yeast: inactive; MBNL1 CUG block: inactive; AT treatment: inactive

What do the screens show for `N#Cc1c(NC(NC(=O)c2ccco2)C(=O)c2ccccc2)sc2c1CCCC2` (configuration not stated)?
ClpP mod: inactive; Mito fusion yeast: 12.6µM; GRP78 ERSR act: inactive; MBNL1 CUG block: inactive; AT treatment: inactive

What do the screens show for `Cc1c(C(=O)N2CCC2)oc2c(F)cccc12`?
ClpP mod: 12.6µM; TCR act: inactive; GRP78 ERSR act: inactive; AT treatment: inactive

How did COc1ccc(NC(=O)c2oc3ccc(S(=O)(=O)N(C)C4CCCCC4)cc3c2C)cc1Cl do in these assays?
ClpP mod: 28.2µM; GRP78 ERSR act: inactive

Results for COC(=O)CSc1nc2sc3c(c2c(=O)n1-c1ccccc1)CCN(C)C3 ?
ClpP mod: 17.8µM; TCR act: inactive; Mito fusion yeast: inactive; GRP78 ERSR act: inactive; MBNL1 CUG block: inconclusive; AT treatment: inactive

How did CCCCn1c(N)c(N(CC(C)C)C(=O)CSCc2c(C)noc2C)c(=O)[nH]c1=O do in these assays?
ClpP mod: 28.2µM; TCR act: inactive; Mito fusion yeast: inactive; GRP78 ERSR act: inactive; AT treatment: inactive

What do the screens show for `COc1cc(/C=C2\C=Cc3ccccc32)cc(OC)c1OC`?
ClpP mod: inactive; GRP78 ERSR act: inactive

How did Nc1c2c(nc3ccn(Cc4ccccc4)c(=O)c13)CCC2 do in these assays?
ClpP mod: 31.6µM; TCR act: inactive; Mito fusion yeast: inactive; GRP78 ERSR act: inactive; MBNL1 CUG block: inactive; AT treatment: inactive

Results for COC(=O)C1=C[C@@H](C(=O)OC)[C@@H]2C3=C(C(=O)C2(C)C)[C@H](C)n2c(=O)n(C)c(=O)n2[C@@H]3C1 ?
GRP78 ERSR act: inactive

Results for N#Cc1nc(-c2ccc(Cl)cc2)oc1NCCc1ccccn1 ?
ClpP mod: 31.6µM; TCR act: inactive; Mito fusion yeast: inactive; GRP78 ERSR act: inactive; MBNL1 CUG block: inactive; AT treatment: inactive

Results for CC[C@H](C)[C@H](NC(=O)[C@H](CCC(=O)O)NC(=O)CNC(=O)[C@@H](NC(=O)[C@@H]1CCCN1C(=O)[C@@H](NC(=O)[C@@H]1CCCN1C(=O)[C@@H]1CCCN1C(=O)[C@H](CC(N)=O)NC(=O)[C@H](CC(N)=O)NC(=O)[C@@H](NC(=O)[C@H](CCSC)NC(=O)[C@H](Cc1c[nH]c2ccccc12)NC(=O)CNC(=O)[C@@H](NC(=O)[C@H](CCC(N)=O)NC(=O)[C@@H](N)CCC(=O)O)[C@@H](C)CC)[C@@H](C)O)[C@@H](C)CC)C(C)C)C(=O)O ?
GRP78 ERSR act: inactive

How did O=C(NCCc1nnc2n1CCN(Cc1ccsc1)CC2)c1ccc(F)cc1 do in these assays?
GRP78 ERSR act: inactive

Results for COCC(=O)Nc1cc(C(=O)NC2CCCc3ccccc32)c2c(c1)nc(-c1ccncc1)n2C (configuration not stated) ?
GRP78 ERSR act: inactive

What do the screens show for `O=C(c1ccccc1)C(CCC(CN1CCOCC1)C(=O)c1ccccc1)CN1CCOCC1` (configuration not stated)?
ClpP mod: inactive; TCR act: inactive; Mito fusion yeast: inactive; GRP78 ERSR act: inactive; MBNL1 CUG block: inactive; AT treatment: 35µM

Results for Cc1cc(-c2cc(F)cc3c2OC(CNC(=O)CCn2cncn2)C3)ccc1F (configuration not stated) ?
GRP78 ERSR act: inactive

What do the screens show for `COc1ccc(CC(NC(C)=O)C(=O)NC2CCN(c3nc(C)cc(C)c3C#N)CC2)c(OC)c1` (configuration not stated)?
ClpP mod: 13µM; TCR act: inactive; Mito fusion yeast: inactive; GRP78 ERSR act: inactive; MBNL1 CUG block: inactive; AT treatment: inactive

What do the screens show for `Cc1nc(SCC(=O)Nc2ccccc2C(F)(F)F)c(C#N)c(C)c1CC(=O)c1ccc(Br)cc1`?
Mito fusion yeast: inactive; MBNL1 CUG block: inactive; AT treatment: inactive

Results for Nc1ccc(-c2nc3cc([N+](=O)[O-])ccc3o2)cc1 ?
ClpP mod: inactive; TCR act: inactive; Mito fusion yeast: inactive; GRP78 ERSR act: inactive; MBNL1 CUG block: inconclusive; AT treatment: 39.8µM

Results for CC12CCC(c3nnc(SCc4ccc(Cl)cc4)nc31)C2(C)C (configuration not stated) ?
ClpP mod: 20µM; TCR act: inactive; Mito fusion yeast: inactive; GRP78 ERSR act: inactive; MBNL1 CUG block: inactive; AT treatment: inactive

How did Nc1c(C(=O)NC2CC2)c2nc3ccccc3nc2n1-c1ccc2c(c1)OCO2 do in these assays?
ClpP mod: 32µM; TCR act: inactive; Mito fusion yeast: inactive; GRP78 ERSR act: inactive; MBNL1 CUG block: inactive; AT treatment: inactive

What do the screens show for `COc1cc(/C=C/C(=O)c2ccc3c(c2)OCO3)cc(OC)c1OC`?
ClpP mod: inactive; TCR act: inactive; Mito fusion yeast: inactive; GRP78 ERSR act: 28.2µM; AT treatment: inactive

How did Cc1ccc2nc(-c3ccc(NC(=O)COC(=O)c4cncc(Br)c4)cc3)sc2c1 do in these assays?
TCR act: inactive; Mito fusion yeast: inactive; GRP78 ERSR act: inactive; MBNL1 CUG block: inactive; AT treatment: inactive

What do the screens show for `COc1cccc(CNS(=O)(=O)c2cn(C)cn2)c1`?
ClpP mod: 14.1µM; TCR act: inactive; Mito fusion yeast: inactive; GRP78 ERSR act: inactive; MBNL1 CUG block: inactive; AT treatment: inactive

What do the screens show for `COc1ccccc1NC(=O)c1cc2c(=O)n(C)c3ccccc3c2n1C`?
ClpP mod: inconclusive; TCR act: inactive; Mito fusion yeast: inactive; GRP78 ERSR act: inactive; MBNL1 CUG block: inactive; AT treatment: inactive

How did CCOC(=O)N1CCN(C(=O)c2ccc3nc4ccc(Cl)cc4c(=O)n3c2)CC1 do in these assays?
ClpP mod: 14.1µM; TCR act: inactive; Mito fusion yeast: inactive; GRP78 ERSR act: inactive; MBNL1 CUG block: inconclusive; AT treatment: inactive

How did CC(=O)C(C)Oc1ccc2c3c(c(=O)oc2c1C)CCCC3 (configuration not stated) do in these assays?
ClpP mod: inactive; Mito fusion yeast: inactive; GRP78 ERSR act: inactive; MBNL1 CUG block: inactive; AT treatment: inactive

How did Cn1c(=O)c2c(nc(Cl)n2CC(=O)NC2(C#N)CCCCC2)n(C)c1=O do in these assays?
ClpP mod: 28µM; TCR act: inactive; Mito fusion yeast: inactive; GRP78 ERSR act: inactive; AT treatment: inactive
